{
  "source": "the supplement of paper PMC8728848",
  "test_in_all_cases": "glycan array binding signal (z-score within array); higher = stronger binding",
  "conditions_in_all_cases": "glycan notation: IUPAC condensed, linker removed",
  "key": {"[1]": {"biological_target": "GalNAc(a1-3)GalNAc(b1-3)Gal(a1-4)Gal(b1-4)Glc", "method_in_brief": "(§1)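 Negative Z-scores can be read as non-binding. The Z-score is calculated within each array and then averaged across arrays of one protein sequence at different concentrations or buffers and across linkers. Arrays, 3228 in all, were curated from the Consortium for Functional Glycomics database and kept only where the protein sequence was available.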"}, "[2]": {"biological_target": "GalNAc(b1-3)Gal(a1-4)Gal(b1-4)GlcNAc(b1-3)Gal(b1-4)Glc", "method_in_brief": "as §1"}, "Glc(a1-4)Glc": {"biological_target": "Glc(a1-4)Glc", "method_in_brief": "as §1"}, "Glc(a1-6)Glc(a1-6)Glc": {"biological_target": "Glc(a1-6)Glc(a1-6)Glc", "method_in_brief": "as §1"}, "[3]": {"biological_target": "GlcA3S(b1-3)Gal(b1-4)GlcNAc(b1-2)Man", "method_in_brief": "as §1"}, "[4]": {"biological_target": "GlcA3S(b1-3)Gal(b1-4)GlcNAc(b1-3)Gal(b1-4)Glc", "method_in_brief": "as §1"}, "[5]": {"biological_target": "GlcNAc(a1-4)Gal(b1-4)GalNAc", "method_in_brief": "as §1"}, "[6]": {"biological_target": "GlcNAc(a1-4)Gal(b1-4)GlcNAc(b1-3)Gal(b1-4)[Fuc(a1-3)]GlcNAc(b1-3)Gal(b1-4)[Fuc(a1-3)]GlcNAc", "method_in_brief": "as §1"}, "[7]": {"biological_target": "GlcNAc(b1-2)[GlcNAc(b1-4)]Man(a1-3)[GlcNAc(b1-4)][GlcNAc(b1-2)[GlcNAc(b1-6)]Man(a1-6)]Man(b1-4)GlcNAc(b1-4)[Fuc(a1-6)]GlcNAc", "method_in_brief": "as §1"}, "[8]": {"biological_target": "GlcNAc(b1-3)Gal(b1-4)GlcNAc(b1-3)Gal(b1-4)GlcNAc(b1-3)Gal(b1-4)GlcNAc(b1-2)Man(a1-3)[GlcNAc(b1-3)Gal(b1-4)GlcNAc(b1-3)Gal(b1-4)GlcNAc(b1-3)Gal(b1-4)GlcNAc(b1-2)Man(a1-6)]Man(b1-4)GlcNAc(b1-4)GlcNAc", "method_in_brief": "as §1"}, "GlcNAc(b1-6)GalNAc": {"biological_target": "GlcNAc(b1-6)GalNAc", "method_in_brief": "as §1"}, "[9]": {"biological_target": "Man(a1-3)[Man(a1-6)]Man(b1-4)GlcNAc(b1-4)[Fuc(a1-6)]GlcNAc", "method_in_brief": "as §1"}, "[10]": {"biological_target": "Neu5Ac(a2-3)Gal(b1-3)GlcNAc(b1-2)Man", "method_in_brief": "as §1"}, "[11]": {"biological_target": "Neu5Ac(a2-3)Gal(b1-3)GlcNAc(b1-2)Man(a1-3)[GlcNAc(b1-4)][Neu5Ac(a2-3)Gal(b1-3)GlcNAc(b1-2)Man(a1-6)]Man(b1-4)GlcNAc(b1-4)GlcNAc", "method_in_brief": "as §1"}, "[12]": {"biological_target": "Neu5Ac(a2-3)Gal(b1-3)GlcNAc(b1-3)GalNAc", "method_in_brief": "as §1"}, "[13]": {"biological_target": "Neu5Ac(a2-3)Gal(b1-3)GlcNAc(b1-6)GalNAc", "method_in_brief": "as §1"}, "[14]": {"biological_target": "Neu5Ac(a2-3)Gal(b1-3)[Fuc(a1-4)]GlcNAc", "method_in_brief": "as §1"}, "[15]": {"biological_target": "Neu5Ac(a2-3)Gal(b1-4)GlcNAc(b1-2)Man(a1-3)[Neu5Ac(a2-6)Gal(b1-4)GlcNAc(b1-2)Man(a1-6)]Man(b1-4)GlcNAc(b1-4)GlcNAc", "method_in_brief": "as §1"}, "[16]": {"biological_target": "Neu5Ac(a2-3)Gal(b1-4)GlcNAc(b1-3)Gal", "method_in_brief": "as §1"}, "[17]": {"biological_target": "Neu5Ac(a2-3)Gal(b1-4)GlcNAc(b1-3)Gal(b1-4)GlcNAc(b1-6)[Gal(b1-3)]GalNAc", "method_in_brief": "as §1"}, "[18]": {"biological_target": "Neu5Ac(a2-6)Gal(b1-4)GlcNAc(b1-2)Man(a1-3)[Neu5Ac(a2-6)Gal(b1-4)GlcNAc(b1-2)Man(a1-6)]Man(b1-4)GlcNAc(b1-4)GlcNAc", "method_in_brief": "as §1"}, "[19]": {"biological_target": "Neu5Ac(a2-6)GlcNAc(b1-4)GlcNAc(b1-4)GlcNAc", "method_in_brief": "as §1"}, "Neu5Ac(b2-6)GalNAc": {"biological_target": "Neu5Ac(b2-6)GalNAc", "method_in_brief": "as §1"}, "[20]": {"biological_target": "Neu5Gc(a2-3)Gal(b1-3)GlcNAc", "method_in_brief": "as §1"}, "[21]": {"biological_target": "Neu5Gc(a2-3)Gal(b1-4)GlcNAc", "method_in_brief": "as §1"}, "Neu5Gc(a2-6)GalNAc": {"biological_target": "Neu5Gc(a2-6)GalNAc", "method_in_brief": "as §1"}},
  "note": "This is one part of a sample in which the strongest signals are shown more often than they occur.",
  "data": [
    {"binder": "Epa11 (Candida glabrata) (protein) MGSSHHHHHHSSGLVPRGSHMASSNAPNYPVGCSPSVGTQLTPGLSLEVYAYPMDGNNGYCWNATYKDPEFPRSGYLKNKLLGKADGVVGPLNFLAKNKDCSPKVDTLPAGFNFPQPITVTNFTMVLFGYLAPKQSGKYTFKLLADDLLLLNLGATNAFDCCNREATKNNLGEFLAYNLWPNQDKNVTVYLEKGVYYPLRLFFNNRDGGSQLDFSYYFNDSPAPLTDFSGMFFSVPDGAECPARI", "values": [
      {"measurement": "glycan array binding signal (z-score)", "setting": "[1]", "value": -0.437},
      {"measurement": "glycan array binding signal (z-score)", "setting": "[2]", "value": -0.094},
      {"measurement": "glycan array binding signal (z-score)", "setting": "Glc(a1-4)Glc", "value": -1.42},
      {"measurement": "glycan array binding signal (z-score)", "setting": "Glc(a1-6)Glc(a1-6)Glc", "value": -0.516},
      {"measurement": "glycan array binding signal (z-score)", "setting": "[3]", "value": 0.356},
      {"measurement": "glycan array binding signal (z-score)", "setting": "[4]", "value": -0.579},
      {"measurement": "glycan array binding signal (z-score)", "setting": "[5]", "value": -0.891},
      {"measurement": "glycan array binding signal (z-score)", "setting": "[6]", "value": 0.211},
      {"measurement": "glycan array binding signal (z-score)", "setting": "[7]", "value": 2.33},
      {"measurement": "glycan array binding signal (z-score)", "setting": "[8]", "value": -0.16},
      {"measurement": "glycan array binding signal (z-score)", "setting": "GlcNAc(b1-6)GalNAc", "value": -0.586},
      {"measurement": "glycan array binding signal (z-score)", "setting": "[9]", "value": 5.52},
      {"measurement": "glycan array binding signal (z-score)", "setting": "[10]", "value": -0.819},
      {"measurement": "glycan array binding signal (z-score)", "setting": "[11]", "value": 2.81},
      {"measurement": "glycan array binding signal (z-score)", "setting": "[12]", "value": 0.127},
      {"measurement": "glycan array binding signal (z-score)", "setting": "[13]", "value": 0.52},
      {"measurement": "glycan array binding signal (z-score)", "setting": "[14]", "value": -0.534},
      {"measurement": "glycan array binding signal (z-score)", "setting": "[15]", "value": -0.573},
      {"measurement": "glycan array binding signal (z-score)", "setting": "[16]", "value": -0.477},
      {"measurement": "glycan array binding signal (z-score)", "setting": "[17]", "value": -0.079},
      {"measurement": "glycan array binding signal (z-score)", "setting": "[18]", "value": -0.433},
      {"measurement": "glycan array binding signal (z-score)", "setting": "[19]", "value": -0.053},
      {"measurement": "glycan array binding signal (z-score)", "setting": "Neu5Ac(b2-6)GalNAc", "value": -0.375},
      {"measurement": "glycan array binding signal (z-score)", "setting": "[20]", "value": 0.029},
      {"measurement": "glycan array binding signal (z-score)", "setting": "[21]", "value": -0.644},
      {"measurement": "glycan array binding signal (z-score)", "setting": "Neu5Gc(a2-6)GalNAc", "value": -0.604}
    ]}
  ]
}
